Screening data deposited in PubChem by National Center for Advancing Translational Sciences (NCATS).
A selection: hits, their analogues and other compounds. The true share with any hit is near 11%.
ALDH1A1 inh – ALDH1A1 (human) enzyme inhibition. Purified ALDH1A1, NADH fluorescence, propionaldehyde substrate. Potency, µM (top dose mostly 75.3 µM), most hits filed as inhibitors. 220,000 compounds, 7.3% hits. AID 1030
Target sequence (P00352 whole entry, looked up): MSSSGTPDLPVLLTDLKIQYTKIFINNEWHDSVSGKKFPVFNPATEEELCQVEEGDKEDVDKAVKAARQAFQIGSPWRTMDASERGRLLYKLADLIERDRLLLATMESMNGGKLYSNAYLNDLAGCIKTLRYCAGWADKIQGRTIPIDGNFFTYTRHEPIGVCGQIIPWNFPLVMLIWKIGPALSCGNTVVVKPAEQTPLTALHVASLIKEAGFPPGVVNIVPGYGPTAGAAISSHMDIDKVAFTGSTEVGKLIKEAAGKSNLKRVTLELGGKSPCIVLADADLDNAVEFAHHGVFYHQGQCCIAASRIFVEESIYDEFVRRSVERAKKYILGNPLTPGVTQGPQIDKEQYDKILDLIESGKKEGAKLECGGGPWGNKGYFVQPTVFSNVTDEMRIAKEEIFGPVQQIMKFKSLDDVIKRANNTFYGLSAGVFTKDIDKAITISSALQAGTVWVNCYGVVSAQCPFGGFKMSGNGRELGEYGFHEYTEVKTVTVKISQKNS
HPGD inh – HPGD (human) dehydrogenase inhibition; P15428; purified HPGD, NADH fluorescence kinetic, PGE2 substrate; Potency, µM, most hits filed as inhibitors; 150,000 compounds, 4.3% hits; AID 894
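NADH formation kinetics: reaction with 30 uM PGE2 and 1 mM NAD+ (final), 20 nM enzyme, Tris-HCl pH 8 with Tween 20, after 15 min compound preincubation at room temperature. Fluorescence change, last versus first of five reads.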
PNC inhibitor – perinucleolar compartment assembly inhibition. PC3M PTB-GFP, PNC prevalence imaging, 16 h; hits give low values. activity change (PNC), negative = inhibition, % at 10 µM. 140,000 compounds, 3.1% hits. AID 2417;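 active means readout at or below -70, meaning at least 70% loss of cells showing the perinucleolar compartment, a nuclear body marking cancer cells; inconclusive means readout between -30 and a set limit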
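PC3M cells stably expressing PTB-GFP, 750–1000 cells/well, treated 16 h at 37 °C with compound (23 nl of library stock), in duplicate. After paraformaldehyde fixation and Hoechst stain, imaged at 20x; PNC prevalence scored by image analysis.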
Hits are given with their value; 0 = inactive; ? = inconclusive; - = no result given; [ ] = remark or other dose. Unless noted, the call rests on the fitted dose curve; in most records, active means well fitted inhibition curve with a large enough effect (not every such curve was filed as active); inconclusive means small, poorly fitted or top-dose-only effect, or another doubt; inactive means no such curve, though single readings can be large or run the other way.

SMILES	ALDH1A1 inh	HPGD inh	PNC inhibitor
Cc1cc(C)c(NC(=S)N(CCCN2CCOCC2)Cc2cccnc2)c(C)c1	0	-	-
COc1cccc(NC(=O)Nc2cccc(C(=O)O)c2)c1	0	-	-
CCOc1ccc(-c2cc(CCCC(=O)N3CCN(c4ccc(OC)cc4)CC3)no2)cc1	20µM	0	0
c1ccc(-c2nnc3n2CCCC3)cc1	0	14.1µM	?
Cc1[nH]c2ccccc2c1C(=O)CN1CCCCC1CCO (stereo unspecified)	?	0	0
CC(C)(C)c1ccc(Cn2cnc(-c3ccc([N+](=O)[O-])cc3)c2)cc1	?	0	0
CC1=NNC(=O)C1CCC(=O)N/N=C\c1ccccc1[N+](=O)[O-] (stereo unspecified)	0	0	0
O=C(O)CCCNc1ccc([N+](=O)[O-])c(NCCCC(=O)O)n1	0	-	-
Cc1ccc(CN(c2ccc(C(=O)N3CCCC3)cc2)S(C)(=O)=O)cc1	0	0	-82.9
CC(C)(C)c1ccc(C(=O)NC(=S)Nc2ccc(N3CCOCC3)cc2)cc1	10µM	0	-123
CCOc1ccc(NC(=S)N2CCc3cc(OC)c(OC)cc3C2COc2ccc3c(C)cc(=O)oc3c2)cc1 (stereo unspecified)	?	0	0
Cc1c(C(Nc2ccccn2)c2ccccc2)c(=O)n(-c2ccccc2)n1C (stereo unspecified)	0	0	-100
O=C(NNC(=O)C1CC1c1ccccc1)Nc1cccc(Cl)c1 (stereo unspecified)	0	0	?
CC1=Nc2cccc([N+](=O)[O-])c2NC(=O)C1	0	-	-
Cn1cc(CN2CCc3c([nH]c4ccccc34)C2C2CCCCC2)cn1 (stereo unspecified)	12.6µM	-	-
COc1ccc(-c2nc(NC(C)=O)sc2-c2ccc(OC)cc2)cc1	3.2µM	-	-
Cc1ccc(N2CCN(C(=S)c3ccc(N(C)C)cc3)CC2)cc1	7.94µM	25.1µM	?
COc1ccc(OC)c(NC(=O)Cn2c(=O)n(CC(=O)NCc3ccco3)c(=O)c3ccccc32)c1	0	0	0
O=C1CSC(c2ccccn2)N1Cc1cn2ccccc2n1 (stereo unspecified)	0	0	0
CCC1=NN(C(=O)CCc2ccccc2O)C(O)(C(F)(F)F)C1 (stereo unspecified)	0	0	?
Cc1cc(C)cc(NC(=O)C(OC(=O)c2ccc([N+](=O)[O-])o2)c2ccccc2)c1 (stereo unspecified)	?	0	0
CC(=O)c1cc(C(=O)Nc2ccc(C(=O)O)cc2)oc1C	0	0	?
CCSc1ncnc2sc3c(c12)CCC3	0	0	0
CCOC(=O)N1CCC(Nc2nc3ccccc3nc2NS(=O)(=O)c2ccc(Cl)cc2)CC1	0	0	0
O=C(NNC(=S)Nc1ccc(F)c(Cl)c1)c1ccccc1Br	13µM	-	-
SMILES	ALDH1A1 inh	HPGD inh	PNC inhibitor
Cc1ccc(OCCN2C(=O)C(=O)c3cccc(C)c32)cc1	0.2µM	-	-
Cc1cccc(CN2CCN(CC(=O)NCCCN3CCN(c4ccc(F)cc4)CC3)C2=O)c1	0	0	?
Nc1ccccc1Nc1cc(-c2ccccc2)nn1-c1cccc(Cl)c1	0	0	0
C=CCn1c(CCCNC(=O)c2ccccc2OC)nc2ccccc21	0	-	-
CN(C)S(=O)(=O)c1ccc(Cl)c(C(=O)NCc2ccco2)c1	?	0	0
O=C1NC2(CCCCCC2)C(=O)N1Cc1ccc([N+](=O)[O-])cc1	?	0	?
CCCS(=O)(=O)N1CCN(Cc2ccccc2OCC)CC1	0	0	-85
Cc1ccccc1NS(=O)(=O)c1cc(C(=O)NCCC2=CCCCC2)ccc1Cl	20µM	0	?
Cn1c(SCC(=O)Nc2ccc3nc(SCC(=O)NC4CC4)sc3c2)nnc1-c1ccccc1	10µM	3.55µM	?
Fc1ccc(N=C2NN=C(c3cc(F)ccc3F)CS2)cc1	?	0	0
COc1ccccc1/C=C1\NC(=S)N(CC2CCCO2)C1=O (stereo unspecified)	0.5µM	28µM	0
O=c1c(Cc2ccccc2)c(O)ccn1Cc1ccc2c(c1)OCO2	2.2µM	-	-
CCOc1cccc(C(=O)NC(=S)Nc2ccc3c(c2)OCCO3)c1	4µM	-	-
CCC1(O)CC2CN(CCc3c([nH]c4ccccc34)[C@@](C(=O)OC)(c3cc4c(cc3OC)N(C)C3[C@]45CCN4CC=C[C@@](CC)([C@@H](OC(C)=O)[C@]3(O)C(=O)OC)[C@H]45)C2)C1 (stereo partly specified)	0	0	-
COC(=O)c1nn(-c2ccccc2)c(Sc2ccc(Br)cc2)c1/C=N/O	0	0	0
O=C(C[n+]1ccc(Cc2ccccc2)cc1)Nc1ccc([N+](=O)[O-])cc1Cl	20µM	-	-
CCOC(=O)c1c(C)c(C(=O)NCc2ccccc2OC)c(C)n1C	0	0	0
CC(C)S(=O)(=O)C1=NSC2=NC(=O)/C(=C\c3ccc(-c4ccccc4)o3)C(=N)N21	0	0	0
C=C(C)CN(CC)C(=O)CSc1nc(O)cc(=O)n1C1CCCC1	0	-	-
CC(=O)Nc1ccc(C2(c3ccc(NC(C)=O)cc3)C(=O)Nc3ccccc32)cc1	0	-	-
COc1cc([N+](=O)[O-])ccc1NC(=S)NCc1ccccn1	17.8µM	0	0
Cc1ccc(C(=O)Oc2oc(-c3ccco3)nc2C=Nc2ccc(Cl)cc2)cc1	?	6.3µM	0
COc1cc([N+](=O)[O-])ccc1NC(=O)C[n+]1ccccc1C	?	0	0
N/C(=N\N=C\c1ccco1)SC1CC(=O)N(c2ccccc2)C1=O (stereo unspecified)	0	-	-
CCNc1nc(ON=C(C)C)nc(N(C)C)n1	?	0	0
SMILES	ALDH1A1 inh	HPGD inh	PNC inhibitor
O=C(O)c1ccccc1NS(=O)(=O)c1cccc2cccnc12	0	0	0
Cc1ccc(OCCCN2C(=O)C(=O)c3cc(C)ccc32)cc1	0.1µM	-	-
O=C(c1ccco1)N1CCC2(CCCN(C(c3ccccc3)c3ccccc3)C2)CC1	?	0	-
COc1ccc(CCNC(=O)CN2CCC(C)CC2)cc1OC	11µM	0	0
COc1ccc(OC)c(NC(=O)C2=C(C)NC(=O)NC2c2cccs2)c1 (stereo unspecified)	0	-	-
CCn1cc(CNC(=O)c2cc(-c3cc(OC)ccc3OC)nc3ccccc23)c(C)n1	0	0	?
Cc1cc(C)cc(Nc2cc(=O)n(C3CCCCC3)c(=O)[nH]2)c1	0.45µM	0	0
CN(C(=O)c1cc2n(n1)C(C(F)(F)F)CC(c1ccco1)N2)c1ccccc1 (stereo unspecified)	0	0	0
[O-][n+]1c2c(c3c4non(O)c4ccc31)CCCC2	0	7.9µM	0
CC(C)(C)c1ccc(OCc2ccc(C(=O)N/N=C3\CC4CC=CC34)cc2)cc1 (stereo unspecified)	0	0	0
O=C(c1ccco1)[C@@H]1[C@@H]2C(=O)N(c3ccc(F)cc3)C(=O)[C@@H]2C2c3ccccc3C=CN21 (stereo partly specified)	12.6µM	31.6µM	0
COc1ccc(NC(=O)CSc2nnc(C)n2Cc2ccccc2)cc1	0	0	0
CCS(=O)(=O)N1CCC(C(=O)N2CCOCC2)CC1	0	0	?
O=C(O)c1nnsc1COCc1ccccc1	0[13.5 µM]	0	-
CCOC(=O)c1ccc(NC(=O)C2(c3ccccc3)CCOCC2)cc1	0	0	0
Cn1c(C(=O)NCC2CCCO2)cc2c(=O)[nH]c3ccccc3c21 (stereo unspecified)	?	?	0
CCN1CCN(CC(=O)Nc2ccc(Cl)c(S(=O)(=O)N(C)C)c2)CC1	3.5µM	-	-
Cc1ccc(/C=C(/NC(=O)c2ccccc2)C(=O)NCCc2c[nH]c3ccccc23)o1	28µM	0	0
COc1ccc2[nH]c(C)c(C(=O)CN3CCc4cc(OC)c(OC)cc4C3)c2c1	10µM	-	0
